Source: the supplement of paper PMC10849652
Of roughly 8,800 targets only a part is listed; those with a hit were picked by preference. About 0.5% of all pairs of compound and target were hits.

Columns and labels:
Assay in all cases: log2 fold change, soluble protein after heating vs DMSO (PISA); higher = thermal stabilisation; K562 lysate, 10 uM; active = over 0.2 and 3.5 SD of the protein, either way, in both replicates (recomputed)
erlotinib = compound: C#Cc1cccc(Nc2ncnc3cc(OCCOC)c(OCCOC)cc23)c1 [erlotinib]
Method in brief: (§1)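 K562 pellets were dounce-homogenised in PBS pH 7.4 containing 1 mM MgCl2, and the crude extract, at 1 mg/mL protein, was exposed to 10 μM compound for 30 min. Aliquots were heated for 3 min across 48°C-58°C, pooled, brought to 0.5% NP-40 at 4°C and spun at 21,000xg for 90 min, with the supernatant taken as soluble protein. TMTpro 16plex LC-MS/MS with equalised channel sums quantified that protein. Values are log-two fold changes in thermal stability relative to solvent controls, taken from duplicates.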

[1] = compound: C/C(=N\NC(=O)C1=CC(=CC=C1)S(=O)(=O)N2CCOCC2)/C3=C(C=CC(=C3)Cl)O
Method in brief: as §1

[2] = compound: C1=CC(=CC=C1C2=NC3=C(N2)C=C(C=C3)C(=O)N)OC4=CC=C(C=C4)Cl
Method in brief: as §1

[3] = compound: C1=CC2=C(C=CC(=C2)/C=C\3/C(=O)NC(=NCC4=CC=CS4)S3)N=C1
Method in brief: as §1

[4] = compound: C1=CC2=NC=CN=C2C=C1/C=C/3\C(=O)NC(=O)S3
Method in brief: as §1

[5] = compound: C1=CC=C(C=C1)C2=NC(=C(N2)C3=CC=NC=C3)C4=CC(=C(C=C4)Cl)O
Method in brief: as §1

[6] = compound: C1=CC=C2C(=C1)C3=NNC4=CC=CC(=C43)C2=O
Method in brief: as §1

[7] = compound: C1CCN(C1)C(=O)NC2=CC=CC(=C2)NC3=NC=C(C(=N3)NCCC4=CN=CN4)Br
Method in brief: as §1

[8] = compound: C1CN(CCC1(CC2=CC=C(C=C2)Cl)N)C3=NC=NC4=C3C=CN4
Method in brief: as §1

IRAK-1-4 Inhibitor I = compound: C1COCCN1CCN2C3=CC=CC=C3N=C2NC(=O)C4=CC(=CC=C4)[N+](=O)[O-] [IRAK-1-4 Inhibitor I]
Method in brief: as §1

ibrutinib = compound: C=CC(=O)N1CCC[C@@H](n2nc(-c3ccc(Oc4ccccc4)cc3)c3c(N)ncnc32)C1 [ibrutinib]
Method in brief: as §1

[9] = compound: CC(=O)c1cnc2ccc(-c3cc(Cl)c(O)c(Cl)c3)nc2c1N[C@H]1CC[C@H](CN(C)C)CC1
Method in brief: as §1

ralimetinib = compound: CC(C)(C)Cn1c(N)nc2ccc(-c3[nH]c(C(C)(C)C)nc3-c3ccc(F)cc3)nc21 [ralimetinib]
Method in brief: as §1

[10] = compound: CC(C)(O)CC(=O)NCCn1ccc2ncnc(Nc3ccc(Oc4cccc(C(F)(F)F)c4)c(Cl)c3)c21
Method in brief: as §1

[11] = compound: CC(C)C1=C2N=C(C=C(N2N=C1)NCC3=CC=CC=C3)NCCCCCCN
Method in brief: as §1

[12] = compound: CC1=C(C(CC(=O)N1)C2=CC=C(C=C2)C(F)(F)F)C(=O)NC3=C(C=C4C(=C3)C=NN4)F
Method in brief: as §1

[13] = compound: CC1=C(C2=C(C=C1)C(=O)C3=CC=CC=C3N2CCCN)C
Method in brief: as §1

[14] = compound: CC1=C(C=C(C=C1)NC(=O)C2=CC(=CC=C2)C(C)(C)C#N)NC3=CC4=C(C=C3)N=CN(C4=O)C
Method in brief: as §1

[15] = compound: CC1=C(C=C(C=C1)NC(=O)C2=CC(=CC=C2)N(C)C)NC(=O)C3=CC=C(C=C3)O
Method in brief: as §1

[16] = compound: CC1=CC=C(C=C1)SC2=C3C=C(SC3=CN=C2)C(=O)N
Method in brief: as §1

Measured: log2 fold change

COG4 (UniProt Q9H9E3)
UniProt Q9H9E3, sequence (Q9H9E3 whole entry, looked up): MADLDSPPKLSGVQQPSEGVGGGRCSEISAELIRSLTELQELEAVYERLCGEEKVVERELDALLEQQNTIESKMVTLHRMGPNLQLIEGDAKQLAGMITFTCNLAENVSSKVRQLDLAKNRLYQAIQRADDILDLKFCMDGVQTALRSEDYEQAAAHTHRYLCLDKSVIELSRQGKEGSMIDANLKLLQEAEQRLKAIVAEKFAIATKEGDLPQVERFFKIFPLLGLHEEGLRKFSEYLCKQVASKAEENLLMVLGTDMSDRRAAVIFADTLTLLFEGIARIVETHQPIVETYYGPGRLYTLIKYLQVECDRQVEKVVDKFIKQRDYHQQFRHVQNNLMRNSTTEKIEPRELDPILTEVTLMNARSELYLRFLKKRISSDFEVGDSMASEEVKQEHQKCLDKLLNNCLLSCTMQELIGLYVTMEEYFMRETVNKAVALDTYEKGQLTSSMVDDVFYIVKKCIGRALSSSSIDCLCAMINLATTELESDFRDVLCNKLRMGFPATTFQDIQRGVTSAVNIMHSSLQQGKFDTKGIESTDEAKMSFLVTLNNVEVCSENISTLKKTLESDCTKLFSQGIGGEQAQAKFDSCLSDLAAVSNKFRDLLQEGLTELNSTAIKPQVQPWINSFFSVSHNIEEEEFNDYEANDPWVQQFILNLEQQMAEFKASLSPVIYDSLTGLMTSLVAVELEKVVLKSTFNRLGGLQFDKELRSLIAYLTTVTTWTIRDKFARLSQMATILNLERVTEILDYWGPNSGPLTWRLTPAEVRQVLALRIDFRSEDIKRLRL
inactive: erlotinib 0.029 | [1] -0.015 | [2] -0.05 | [3] -0.015 | [4] -0.018 | [5] 0.008 | [6] -0.057 | [7] 0.011 | [8] 0.039 | IRAK-1-4 Inhibitor I 0.009 | ibrutinib 0.014 | [9] 0.005 | ralimetinib -0.007 | [10] -0.042 | [11] -0.029 | [12] 0 | [13] -0.001 | [14] -0.049 | [15] -0.033 | [16] 0

COL6A5 (UniProt A8TX70)
UniProt A8TX70, sequence (A8TX70 whole entry, looked up): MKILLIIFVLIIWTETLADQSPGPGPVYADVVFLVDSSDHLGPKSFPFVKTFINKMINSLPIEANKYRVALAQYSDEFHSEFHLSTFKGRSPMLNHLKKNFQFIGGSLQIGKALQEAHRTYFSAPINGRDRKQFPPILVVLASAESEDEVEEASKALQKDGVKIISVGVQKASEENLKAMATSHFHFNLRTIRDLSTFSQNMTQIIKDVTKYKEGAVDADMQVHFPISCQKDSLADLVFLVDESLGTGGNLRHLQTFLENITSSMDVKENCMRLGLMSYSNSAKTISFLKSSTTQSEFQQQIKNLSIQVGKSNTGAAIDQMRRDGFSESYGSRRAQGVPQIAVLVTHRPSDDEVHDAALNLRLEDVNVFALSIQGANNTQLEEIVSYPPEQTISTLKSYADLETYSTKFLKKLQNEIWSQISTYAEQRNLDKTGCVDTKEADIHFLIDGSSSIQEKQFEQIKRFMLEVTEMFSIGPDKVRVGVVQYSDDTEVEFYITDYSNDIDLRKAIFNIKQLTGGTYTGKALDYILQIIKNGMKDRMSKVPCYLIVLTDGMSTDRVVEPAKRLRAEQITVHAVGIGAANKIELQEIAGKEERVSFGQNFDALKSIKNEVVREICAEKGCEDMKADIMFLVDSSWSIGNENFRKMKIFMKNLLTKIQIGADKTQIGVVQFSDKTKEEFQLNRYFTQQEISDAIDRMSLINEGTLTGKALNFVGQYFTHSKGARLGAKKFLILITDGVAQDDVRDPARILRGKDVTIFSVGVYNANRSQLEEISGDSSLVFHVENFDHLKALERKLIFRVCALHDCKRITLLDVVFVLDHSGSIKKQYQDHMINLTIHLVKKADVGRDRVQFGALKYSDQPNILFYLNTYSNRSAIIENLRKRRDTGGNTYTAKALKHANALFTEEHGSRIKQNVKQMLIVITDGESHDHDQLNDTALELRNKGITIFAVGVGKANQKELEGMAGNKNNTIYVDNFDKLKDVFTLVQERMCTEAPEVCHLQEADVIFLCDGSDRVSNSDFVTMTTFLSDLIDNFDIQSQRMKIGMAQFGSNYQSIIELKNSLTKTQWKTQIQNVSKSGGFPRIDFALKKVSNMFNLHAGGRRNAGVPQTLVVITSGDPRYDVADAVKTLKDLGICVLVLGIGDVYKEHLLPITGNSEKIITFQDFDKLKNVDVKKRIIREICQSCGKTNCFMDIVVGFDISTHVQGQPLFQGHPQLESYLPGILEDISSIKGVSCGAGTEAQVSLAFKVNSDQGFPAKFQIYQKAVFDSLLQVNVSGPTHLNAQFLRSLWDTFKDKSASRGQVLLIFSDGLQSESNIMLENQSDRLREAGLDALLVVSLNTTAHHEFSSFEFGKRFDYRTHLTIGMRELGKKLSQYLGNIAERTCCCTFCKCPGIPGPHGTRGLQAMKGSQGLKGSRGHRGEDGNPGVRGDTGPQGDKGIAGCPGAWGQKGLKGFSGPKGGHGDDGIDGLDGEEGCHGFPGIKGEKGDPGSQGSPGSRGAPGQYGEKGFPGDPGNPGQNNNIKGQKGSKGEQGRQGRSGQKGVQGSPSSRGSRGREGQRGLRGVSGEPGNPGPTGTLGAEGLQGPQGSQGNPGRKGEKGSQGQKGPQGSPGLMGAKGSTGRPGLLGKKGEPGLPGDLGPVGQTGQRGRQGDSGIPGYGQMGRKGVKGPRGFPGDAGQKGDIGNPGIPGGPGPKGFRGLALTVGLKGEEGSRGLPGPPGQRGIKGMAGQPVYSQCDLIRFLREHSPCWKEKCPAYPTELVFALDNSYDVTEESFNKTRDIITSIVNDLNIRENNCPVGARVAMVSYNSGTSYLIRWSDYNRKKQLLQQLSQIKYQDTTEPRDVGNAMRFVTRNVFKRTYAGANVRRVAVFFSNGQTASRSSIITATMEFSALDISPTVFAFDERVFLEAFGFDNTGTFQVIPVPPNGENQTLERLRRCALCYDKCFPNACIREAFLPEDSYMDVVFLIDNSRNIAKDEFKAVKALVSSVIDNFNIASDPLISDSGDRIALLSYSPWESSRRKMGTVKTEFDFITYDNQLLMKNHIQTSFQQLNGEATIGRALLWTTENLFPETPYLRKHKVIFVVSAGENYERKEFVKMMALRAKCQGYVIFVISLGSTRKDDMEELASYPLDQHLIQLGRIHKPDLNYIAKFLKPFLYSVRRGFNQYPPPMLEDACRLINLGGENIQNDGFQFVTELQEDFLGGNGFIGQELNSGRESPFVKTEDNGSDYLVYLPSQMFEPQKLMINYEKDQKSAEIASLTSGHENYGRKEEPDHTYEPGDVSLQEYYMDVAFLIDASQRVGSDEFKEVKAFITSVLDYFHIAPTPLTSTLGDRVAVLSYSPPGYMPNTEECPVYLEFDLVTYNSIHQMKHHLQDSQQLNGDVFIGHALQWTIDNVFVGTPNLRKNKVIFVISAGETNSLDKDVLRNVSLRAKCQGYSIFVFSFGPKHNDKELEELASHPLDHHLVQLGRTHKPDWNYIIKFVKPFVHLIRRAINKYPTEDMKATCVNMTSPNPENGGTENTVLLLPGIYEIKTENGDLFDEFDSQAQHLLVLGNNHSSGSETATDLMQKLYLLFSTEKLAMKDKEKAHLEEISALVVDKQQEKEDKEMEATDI
inactive: erlotinib 0.064 | [1] 0.161 | [2] 0.02 | [3] -0.062 | [4] -0.167 | [5] 0.027 | [6] 0.014 | [7] 0.014 | [8] -0.052 | IRAK-1-4 Inhibitor I 0.046 | ibrutinib 0.046 | [9] -0.023 | ralimetinib -0.083 | [10] -0.141 | [11] 0.018 | [12] 0.063 | [13] -0.038 | [14] 0.108 | [15] -0.011 | [16] -0.053

CKS1B (UniProt P61024)
inactive: erlotinib -0.058 | [1] -0.097 | [2] -0.037 | [3] 0.042 | [4] 0.008 | [5] 0.121 | [6] 0.092 | [7] 0.038 | [8] -0.012 | IRAK-1-4 Inhibitor I -0.018 | ibrutinib 0.049 | [9] 0.01 | ralimetinib -0.161 | [10] -0.034 | [11] 0.011 | [12] 0.055 | [13] 0 | [14] -0.059 | [15] 0.003 | [16] -0.012

COG5 isoform 2 (UniProt Q9UP83)
inactive: erlotinib 0.073 | [1] 0.016 | [2] -0.044 | [3] 0.001 | [4] -0.004 | [5] 0.019 | [6] 0.031 | [7] 0.019 | [8] 0.043 | IRAK-1-4 Inhibitor I -0.001 | ibrutinib 0.061 | [9] -0.036 | ralimetinib 0.074 | [10] -0.027 | [11] 0.037 | [12] -0.005 | [13] 0.04 | [14] -0.016 | [15] 0.073 | [16] 0.052

DCP2 (UniProt Q8IU60)
inactive: erlotinib 0.005 | [1] 0.039 | [2] -0.029 | [3] -0.064 | [4] -0.037 | [5] -0.007 | [6] 0.001 | [7] 0.025 | [8] -0.014 | IRAK-1-4 Inhibitor I -0.017 | ibrutinib -0.005 | [9] -0.005 | ralimetinib 0.067 | [10] 0.003 | [11] 0.006 | [12] 0.021 | [13] 0.034 | [14] -0.043 | [15] 0.081 | [16] -0.002

DMAC2L (UniProt Q99766)
inactive: erlotinib -0.057 | [1] 0.033 | [2] -0.017 | [3] 0.008 | [4] -0.074 | [5] 0.015 | [6] -0.066 | [7] -0.068 | [8] 0.027 | IRAK-1-4 Inhibitor I -0.005 | ibrutinib 0.046 | [9] -0.046 | ralimetinib 0.037 | [10] -0.017 | [11] 0.017 | [12] 0.005 | [13] -0.018 | [14] 0.008 | [15] -0.043 | [16] -0.019

CWC22 (UniProt Q9HCG8)
UniProt Q9HCG8, sequence (Q9HCG8 whole entry, looked up): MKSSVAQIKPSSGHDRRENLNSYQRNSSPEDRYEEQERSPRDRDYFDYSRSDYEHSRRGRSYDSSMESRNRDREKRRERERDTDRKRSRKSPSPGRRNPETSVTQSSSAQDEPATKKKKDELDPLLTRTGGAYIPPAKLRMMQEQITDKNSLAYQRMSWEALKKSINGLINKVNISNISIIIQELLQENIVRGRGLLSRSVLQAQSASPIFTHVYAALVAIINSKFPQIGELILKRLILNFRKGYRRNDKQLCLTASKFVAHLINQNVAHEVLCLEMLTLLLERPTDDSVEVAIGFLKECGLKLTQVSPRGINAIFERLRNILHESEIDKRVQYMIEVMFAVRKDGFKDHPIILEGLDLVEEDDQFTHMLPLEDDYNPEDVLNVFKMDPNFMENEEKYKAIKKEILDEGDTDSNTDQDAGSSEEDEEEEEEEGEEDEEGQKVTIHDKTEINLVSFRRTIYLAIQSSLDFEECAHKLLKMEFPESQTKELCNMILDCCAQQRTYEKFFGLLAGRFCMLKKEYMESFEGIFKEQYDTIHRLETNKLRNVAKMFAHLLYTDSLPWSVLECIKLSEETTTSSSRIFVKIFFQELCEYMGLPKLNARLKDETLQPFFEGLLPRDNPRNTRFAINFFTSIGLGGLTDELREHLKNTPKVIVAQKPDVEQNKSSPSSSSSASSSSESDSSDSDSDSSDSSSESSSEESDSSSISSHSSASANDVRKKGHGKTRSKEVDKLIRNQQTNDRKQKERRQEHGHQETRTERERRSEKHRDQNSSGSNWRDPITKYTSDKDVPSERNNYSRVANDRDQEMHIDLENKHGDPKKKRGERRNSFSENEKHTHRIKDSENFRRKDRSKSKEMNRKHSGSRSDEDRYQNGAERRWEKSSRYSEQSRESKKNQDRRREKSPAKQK
inactive: erlotinib 0.058 | [1] 0.006 | [2] -0.046 | [3] -0.009 | [4] -0.032 | [5] -0.025 | [6] -0.092 | [7] -0.014 | [8] -0.006 | IRAK-1-4 Inhibitor I -0.017 | ibrutinib 0.027 | [9] -0.007 | ralimetinib 0.007 | [10] -0.002 | [11] -0.005 | [12] 0.06 | [13] 0 | [14] -0.002 | [15] 0.028 | [16] -0.009

COMT (UniProt P21964)
UniProt P21964, sequence (P21964 whole entry, looked up): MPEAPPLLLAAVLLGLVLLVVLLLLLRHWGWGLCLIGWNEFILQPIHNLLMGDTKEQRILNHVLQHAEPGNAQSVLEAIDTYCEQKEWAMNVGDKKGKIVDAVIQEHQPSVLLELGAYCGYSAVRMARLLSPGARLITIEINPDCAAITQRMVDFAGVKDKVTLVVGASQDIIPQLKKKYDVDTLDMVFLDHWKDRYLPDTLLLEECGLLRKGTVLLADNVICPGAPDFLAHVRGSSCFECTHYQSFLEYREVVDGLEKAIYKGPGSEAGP
inactive: erlotinib 0.031 | [1] -0.03 | [2] -0.01 | [3] 0.011 | [4] -0.029 | [5] 0.001 | [6] 0.043 | [7] -0.024 | [8] -0.033 | IRAK-1-4 Inhibitor I 0.019 | ibrutinib 0.01 | [9] 0.019 | ralimetinib 0.01 | [10] 0.016 | [11] 0.009 | [12] -0.045 | [13] 0.002 | [14] 0.031 | [15] 0.019 | [16] 0.01

DIAPH3 (UniProt Q9NSV4)
inactive: erlotinib 0.042 | [1] 0.07 | [2] -0.022 | [3] 0.05 | [4] 0.074 | [5] 0.045 | [6] -0.066 | [7] -0.04 | [8] -0.082 | IRAK-1-4 Inhibitor I -0.041 | ibrutinib 0.012 | [9] 0.093 | ralimetinib 0.086 | [10] -0.032 | [11] -0.066 | [12] 0.043 | [13] 0.005 | [14] -0.011 | [15] 0.038 | [16] -0.035

CSNK1G3 (UniProt Q9Y6M4)
active: [9] 0.529
inactive: erlotinib -0.115 | [1] -0.018 | [2] 0.097 | [3] 0.149 | [4] 0.073 | [5] -0.043 | [6] 0.234 | [7] 0.018 | [8] 0.079 | IRAK-1-4 Inhibitor I 0.022 | ibrutinib -0.025 | ralimetinib 0.003 | [10] -0.048 | [11] -0.038 | [12] -0.007 | [13] 0.024 | [14] 0.031 | [15] -0.066 | [16] 0.132

CUEDC2 (UniProt Q9H467)
UniProt Q9H467, sequence (Q9H467 whole entry, looked up): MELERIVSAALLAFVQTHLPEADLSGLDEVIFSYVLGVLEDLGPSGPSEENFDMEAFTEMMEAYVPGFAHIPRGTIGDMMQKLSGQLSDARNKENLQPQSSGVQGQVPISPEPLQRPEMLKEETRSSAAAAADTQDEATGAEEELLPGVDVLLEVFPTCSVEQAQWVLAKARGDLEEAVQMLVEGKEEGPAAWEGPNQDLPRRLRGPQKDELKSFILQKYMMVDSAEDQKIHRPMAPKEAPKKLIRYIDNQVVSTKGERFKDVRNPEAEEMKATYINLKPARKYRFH
inactive: erlotinib -0.011 | [1] 0.044 | [2] 0.032 | [3] 0.035 | [4] -0.02 | [5] 0 | [6] -0.039 | [7] 0.029 | [8] -0.106 | IRAK-1-4 Inhibitor I 0.013 | ibrutinib 0.056 | [9] 0.044 | ralimetinib 0.001 | [10] -0.032 | [11] 0.026 | [12] -0.027 | [13] -0.014 | [14] 0.052 | [15] 0.018 | [16] -0.082

CSPP1 (UniProt Q1MSJ5)
inactive: erlotinib -0.028 | [1] -0.094 | [2] 0.079 | [3] 0.017 | [4] -0.088 | [5] 0.021 | [6] -0.137 | [7] -0.02 | [8] 0.007 | IRAK-1-4 Inhibitor I -0.026 | ibrutinib 0.052 | [9] 0 | ralimetinib 0 | [10] 0.026 | [11] -0.023 | [12] 0 | [13] -0.015 | [14] -0.074 | [15] -0.006 | [16] 0.084

CNOT6L (UniProt Q96LI5)
inactive: erlotinib -0.011 | [1] 0 | [2] 0.007 | [3] -0.02 | [4] 0.007 | [5] -0.04 | [6] -0.042 | [7] -0.018 | [8] -0.012 | IRAK-1-4 Inhibitor I 0.002 | ibrutinib 0.02 | [9] 0.015 | ralimetinib 0.037 | [10] -0.06 | [11] -0.05 | [12] 0.064 | [13] -0.07 | [14] 0.008 | [15] -0.041 | [16] 0.016

DDA1 (UniProt Q9BW61)
inactive: erlotinib -0.004 | [1] -0.001 | [2] 0.036 | [3] -0.03 | [4] 0.008 | [5] -0.093 | [6] 0.016 | [7] -0.017 | [8] -0.01 | IRAK-1-4 Inhibitor I 0.012 | ibrutinib 0.108 | [9] -0.003 | ralimetinib 0 | [10] 0.019 | [11] -0.072 | [12] 0.028 | [13] 0.022 | [14] 0.01 | [15] 0.018 | [16] -0.017

DDX39A (UniProt O00148)
inactive: erlotinib 0.023 | [1] -0.095 | [2] -0.045 | [3] -0.001 | [4] -0.003 | [5] 0.008 | [6] -0.026 | [7] -0.02 | [8] 0.009 | IRAK-1-4 Inhibitor I 0.014 | ibrutinib -0.005 | [9] 0.062 | ralimetinib -0.009 | [10] 0.029 | [11] 0.022 | [12] 0 | [13] 0.009 | [14] -0.032 | [15] -0.016 | [16] -0.004

CIAO2A (UniProt Q9H5X1)
UniProt Q9H5X1, sequence (Q9H5X1 whole entry, looked up): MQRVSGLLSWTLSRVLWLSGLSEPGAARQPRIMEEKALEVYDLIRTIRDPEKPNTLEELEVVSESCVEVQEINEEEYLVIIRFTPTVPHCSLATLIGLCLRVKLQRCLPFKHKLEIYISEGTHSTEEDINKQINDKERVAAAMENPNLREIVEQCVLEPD
inactive: erlotinib -0.052 | [1] 0.029 | [2] 0.03 | [3] -0.056 | [4] -0.071 | [5] -0.025 | [6] -0.007 | [7] 0.04 | [8] 0.009 | IRAK-1-4 Inhibitor I 0.032 | ibrutinib 0.005 | [9] 0.044 | ralimetinib 0.053 | [10] -0.034 | [11] 0.056 | [12] 0.032 | [13] -0.06 | [14] -0.026 | [15] -0.067 | [16] -0.02
